The results in this text go back to PubChem BioAssay (Tox21).

SMILES strings stand for the structures. Where “and” joins values, the source holds several entries; their conditions need not be identical. Equal entries are not always repeated. Results filed as inconclusive are left out. Entries that show only a call come without a potency. A structure can be active in one record and inactive in another. Calls of active or inactive are those of the source. Unless noted, calls follow the shape of the dose curve; as a rule, active = well fitted cell-killing curve with a large enough effect in the repeat runs; inconclusive = weak or mixed curves, or effect the other way; inactive = no such curve, though single readings can be large or run the other way.

The first assay is described as follows: qHTS assay for small molecule activators of the heat shock response signaling pathway - cell viability counter screen (AID 743209). Also: nearly all actives have a fitted effect of over 50% in size. Also: potency is read from the fitted curve at half-maximal effect. The note with it: HSE-bla HeLa viability, CellTiter-Glo luminescence, 5 h; series mostly up to 62.6 µM. A digest of the protocol: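 To flag cytotoxic compounds, HSE-bla HeLa cells plated at 1500 cells/well were dosed for 5 h at 37 C, followed by the reporter FRET read and then CellTiter-Glo, with luminescence recorded 30 min after reagent addition.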
A general note: qHTS replaces the single test concentration by a dilution series.
Take `CC12CC1(C)C(=O)N(c1cc(Cl)cc(Cl)c1)C2=O` (stereo not drawn): the Potency entry is “inactive”. On the same count and under the same terms, in the case of `OCC(O)CCl` (stereo not drawn) it was “inactive”. Same read-out and setting: the result for `N#Cc1cccc(C#N)c1` reads “inactive”; that for `Oc1c(Br)cc(Br)cc1Br`, “inactive”. Still for that read-out and setting: the result for `O=C(O)c1cc(Oc2ccc(C(F)(F)F)cc2Cl)ccc1[N+](=O)[O-]` reads “inactive”; that for `Cc1ccc(O)c(C)c1`, “inactive”; that for `CNCC(O)c1ccc(O)cc1` (stereo not drawn), “inactive”.

Turning to `CCOC(=O)CC(SP(=O)(OC)OC)C(=O)OCC` (stereo not drawn), the Potency result was “inactive”. For `CCOP(=S)(OCC)Oc1cc(C)nc(C(C)C)n1`, the Potency entry was “inactive and 43.6 µM (active)”.

Consider `CNC(=O)O/N=C/C(C)(C)SC`, for which the Potency result is “inactive”. On the same count and under the same terms, the result for `COP(=S)(OC)SCN1C(=O)c2ccccc2C1=O` reads “inactive”; that for `ClCCOCCCl`, “inactive”.

For the compound `CC(=O)C1CCOC1=O` (stereo not drawn), the Potency result was “inactive”. The same measure, in the same setting: in the case of `O=S(=O)(O)OOS(=O)(=O)O` it was “inactive”; in that of `CC[N+](=O)[O-]`, “inactive”; in that of `COC(=O)Nc1cccc(OC(=O)Nc2cccc(C)c2)c1`, “inactive”. Still for that read-out and setting: in the case of `Cc1cccc(N)c1C` it was “inactive”. The same measure, in the same setting: the result for `Cc1ccc(N)cc1` reads “inactive”; that for `CNC(=O)O/N=C/C(C)(C)S(C)(=O)=O`, “inactive”. On to `Cc1ccc(N=C=O)cc1N=C=O`, for which the Potency entry is “inactive”. For the compound `COS(=O)(=O)OC`, the Potency result is “inactive”. The same measure, in the same setting: the result for `CC(C)c1cccc(C(C)C)c1O` reads “inactive”. The same measure, in the same setting: the result for `COC(C)(C)CCCC(C)C/C=C/C(C)=C/C(=O)OC(C)C` (stereo not drawn) reads “inactive”; that for `Cc1cccc(C)c1N`, “inactive”; that for `C=CCN=C=S`, “inactive”.

On to `Clc1cnc(Oc2ccc(Oc3ncc(Cl)cc3Cl)cc2)c(Cl)c1`, for which the Potency entry was “inactive”.

With `O=[N+]([O-])c1cc([As](=O)(O)O)ccc1O`, the Potency result is “inactive”. The same measure, in the same setting: the result for `O=C(O)Cc1ccccc1` reads “inactive”; that for `O=[N+]([O-])c1ccc(Cl)c(Cl)c1`, “inactive”. Still for that read-out and setting: the result for `O=P1(NCCCl)OCCCN1CCCl` (stereo not drawn) reads “inactive”; that for `CNc1cnn(-c2cccc(C(F)(F)F)c2)c(=O)c1Cl`, “inactive”.

The nature of the next assay: qHTS assay for small molecule activators of the heat shock response signaling pathway (AID 743210; active = well fitted activation curve with a large enough effect in the signal ratio in the repeat runs, with a control signal flat, not every such curve was filed as active; the % refers to the signal ratio). The note with it: HeLa HSE-bla reporter, beta-lactamase ratio, 5 h; series mostly up to 62.6 µM. A digest of the protocol: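 Beta-lactamase reporter read-out: FRET substrate fluorescence after 2.5 h at RT, following 5 h compound treatment at 37 C of HeLa cells carrying HSE-driven bla reporter; quantitative HTS format.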
In the case of `CC12CC1(C)C(=O)N(c1cc(Cl)cc(Cl)c1)C2=O` (stereo not drawn), the Potency result is “inactive”. On the same count and under the same terms, in the case of `OCC(O)CCl` (stereo not drawn) it was “inactive”; in that of `N#Cc1cccc(C#N)c1`, “inactive”.

For `Oc1c(Br)cc(Br)cc1Br`, the Potency result is “inactive”. Still for that read-out and setting: in the case of `O=C(O)c1cc(Oc2ccc(C(F)(F)F)cc2Cl)ccc1[N+](=O)[O-]` it was “inactive”; in that of `Cc1ccc(O)c(C)c1`, “inactive”. The same measure, in the same setting: the result for `CNCC(O)c1ccc(O)cc1` (stereo not drawn) reads “inactive”; that for `CCOC(=O)CC(SP(=O)(OC)OC)C(=O)OCC` (stereo not drawn), “inactive”. The same measure, in the same setting: in the case of `CCOP(=S)(OCC)Oc1cc(C)nc(C(C)C)n1` it was “inactive”; in that of `COP(=S)(OC)SCN1C(=O)c2ccccc2C1=O`, “inactive”; in that of `ClCCOCCCl`, “inactive”. Take `CC(=O)C1CCOC1=O` (stereo not drawn): the Potency entry is “inactive”.

With `O=S(=O)(O)OOS(=O)(=O)O`, the Potency entry was “inactive”. On the same count and under the same terms, the result for `CC[N+](=O)[O-]` reads “inactive”; that for `Cc1cccc(N)c1C`, “inactive”; that for `Cc1ccc(N)cc1`, “inactive”. On the same count and under the same terms, the result for `CNC(=O)O/N=C/C(C)(C)S(C)(=O)=O` reads “inactive”; that for `COS(=O)(=O)OC`, “inactive”. Take `CC(C)c1cccc(C(C)C)c1O`: the Potency entry was “inactive”.

As for `Cc1cccc(C)c1N`, the Potency result is “inactive”. On the same count and under the same terms, the result for `C=CCN=C=S` reads “inactive”.

In the case of `Clc1cnc(Oc2ccc(Oc3ncc(Cl)cc3Cl)cc2)c(Cl)c1`, the Potency result was “inactive”. Still for that read-out and setting: the result for `O=[N+]([O-])c1cc([As](=O)(O)O)ccc1O` reads “inactive”. Same read-out and setting: in the case of `O=C(O)Cc1ccccc1` it was “inactive”; in that of `O=[N+]([O-])c1ccc(Cl)c(Cl)c1`, “inactive”. Same read-out and setting: in the case of `O=P1(NCCCl)OCCCN1CCCl` (stereo not drawn) it was “inactive”; in that of `CNc1cnn(-c2cccc(C(F)(F)F)c2)c(=O)c1Cl`, “inactive”.
